Measured values taken from PubChem BioAssay (NCI).
This is part of a sample that, as a whole, favours compounds with a hit. Of some 83,000 tested, about 20% had one in any assay.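 How to read the values: 0–100, growth inhibition (40 = 60% inhibited); 0, no net growth; -100 to 0, cell death (-40 = 40% of starting cells died; -100 = all dead).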 Values without a mark were called inactive. Activity calls are given as the source filed them. Rule for the calls: active = growth percent below 10; inactive = the rest.

Tested on: UO-31 renal
Test: NCI-60 one-dose screen, 48 h (100 = growth as untreated, 0 = no growth, -100 = all killed)
Settings: 10 µM unless noted

Compound	growth
O=C1C=CC(=O)N1c1ccc2c(c1)Cc1cc(F)ccc1-2	80.6%
OCCN1CCN(c2nc(Nc3ccc(-c4nc5ccccc5[nH]4)cc3)c3cn[nH]c3n2)CC1	-89.4% (active)
COc1cc(-c2nc3ccccc3[nH]2)ccc1OCC(=O)N=Nc1c(O)[nH]c2ccc(Cl)cc12	104%
CC(=O)Oc1ccc(Cl)cc1CN(C(C)=O)C1CCCCC1	90.5%
C=CCSSc1ncnc2c1ncn2C1OC(CO)C(O)C1O (stereo not drawn)	36.5%
COc1cc(Nc2cc(C)nc(N3CCN(c4ccnc5cc(Cl)ccc45)CC3)n2)cc(OC)c1	-9.39% (active)
CCN1CCN(c2nc(NCCNc3ccnc4cc(Cl)ccc34)c3ccccc3n2)CC1	-75.2% (active)
COc1ccc(C(=O)c2sc3nc4c(c(-c5cccnc5)c3c2N)CCCC4)cc1OC	63.8%
CN1CCN=C1c1ccc(NC(=O)c2ccc(C(=O)Nc3ccc(C4=NCCN4C)cc3)cc2)cc1	82.3%
COc1ccc(C(=O)c2sc3nc(C)cc(C)c3c2N)cc1OC	87.3%
COc1cccc(/C=N/NC(=O)c2ccccc2Nc2ccnc(C(F)(F)F)c2)c1O	7.6% (active)
C=CCSSC1N=CNc2nc[nH]c21 (stereo not drawn)	35.7%
CCCCn1cnc2c(Sc3c([N+](=O)[O-])ncn3C)nc(N)nc21	69.1%
Fc1ccc(CNc2cccc3[nH]c(C(F)(F)F)nc23)cc1	84.8%
CCCCCCN(CCCCCC)C(=N)c1ccnc2ccccc12	36.5%
COc1ccc(C(=S)N2CCN(c3cccc(Cl)c3)CC2)cc1	83.2%
O=C(N/N=C/c1ccccc1O)c1ccccc1Nc1ccnc(C(F)(F)F)c1	7.98% (active)

Compound	growth
COc1ccc(-c2cc(=O)c3c(OC)c4ccoc4cc3o2)cc1	90.7%
COc1ccc(CN2c3ccccc3Oc3ccccc32)cc1F	53.3%
C=CC(=O)Nc1cccc(-c2nc(SC)nc(NCCc3ccc(OC)c(OC)c3)c2C#N)c1	45.1%
Cc1nc(Nc2ccc(F)c(Cl)c2)sc1C(=O)O	-8.39% (active)
O=C(Nc1cccc2[nH]c(C(F)(F)F)nc12)c1ccc(-n2cnnn2)cc1	75.9%
Cc1cc(Nc2ccc(C)c(Cl)c2)n2nc(C(F)(F)F)nc2n1	-43.2% (active)
CCOc1cc2c(cc1OCC)C(c1cc(OC)c(O)cc1Cl)NCC2 (stereo not drawn)	70.1%
COc1ccc(CCNc2nc(SC)nc(-c3cccc([N+](=O)[O-])c3)c2C#N)cc1OC	84.8%
FC(F)(F)c1nc2c(NCc3ccc(-c4ccccc4)cc3)cccc2[nH]1	57.5%
CCN(CC)c1ccc(-c2cc(-c3cc(OC)c(OC)c(OC)c3)nc(N3CCOCC3)c2C#N)cc1	5.65% (active)
NC(=NCCCOc1ccc(Cl)cc1)Nc1ccc(C(F)(F)F)cc1	37.1%
NC(=NCCCC1(c2ccccc2)CCCC1)Nc1ccc(Cl)cc1	58.5%
CSc1ccc(-c2ccccc(=O)c2O)cc1	-17.8% (active)
C=C(C)C(=O)Nc1ccc(NC(C)C)cc1	100%
COc1cccc2c1C(=O)c1c(O)c3c(c(O)c1C2=O)C[C@](O)(C(=O)CO)C[C@H]3O[C@@H]1C[C@@H](NC(=O)CCCCCN(C)C2(c3ccc(F)cc3)CC3CCC2C3)[C@H](O)[C@@H](C)O1 (stereo partly drawn)	62.8%
N#Cc1cnn(-c2nc3c(Cl)cccc3s2)c1N	83.2%
